# The list is not random: actives were taken first. Their share in the collection is about 0.92%.
# BLM helicase inh – qHTS Assay for Inhibitors of Bloom's syndrome helicase (BLM). recombinant BLM DNA unwinding, fluorescence dequenching. AID 2528, 2010. actives 0.2% (n = 350,000). Potency, µM (titrated, usually from 56.1 µM), without a hit: at the top dose activity change, negative = inhibition, most hits filed as inhibitors;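 note: plate controls were vehicle for no effect and no enzyme for full effect; nearly all actives have a fitted effect of over 35% in size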
# L3MBTL1 inh – qHTS Assay for the Inhibitors of L3MBTL1. Lethal(3)malignant brain tumor-like protein 1 (Homo sapiens), Q9Y468. AlphaScreen L3MBTL1–H3K9me1 peptide binding. Potency, µM (top dose mostly 57.1 µM), without a hit: at the top dose activity, negative = inhibition, most hits filed as inhibitors. actives 0.66% (n = 230,000). AID 485360, 2010; note: nearly all actives have a fitted effect of over 60% in size
#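 AlphaScreen proximity signal between nickel-chelate acceptor and streptavidin donor beads (final 10 ug/mL) reports binding of 50 nM L3MBTL1 to 75 nM biotin-H3 K9me1 peptide; complex incubated with compounds 30 min at room temperature; cefsulodin titration as control.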
# WRN inhibitor – qHTS for Inhibitors of WRN Helicase. Bifunctional 3'-5' exonuclease/ATP-dependent helicase WRN (Homo sapiens), Q14191. WRN helicase unwinding, fluorescent forked duplex, kinetic. Potency, µM (doses to about 114 µM), without a hit: at the top dose activity change, negative = inhibition, usual class: inhibitors. actives 0.46% (n = 360,000); note: nearly all actives have a fitted effect of over 55% in size
#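 Primary qHTS, 1536-well format. 20 nM WRN + compound, 15 min RT; start with 100 nM forked fluorophore/quencher duplex, 2 mM ATP (final); kinetic read ex 525/em 598 nm.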
# RECQ1 inh-1 – qHTS Assay for Inhibitors of RecQ-Like Dna Helicase 1 (RECQ1); ATP-dependent DNA helicase Q1 (Homo sapiens), P46063; RECQ1 DNA unwinding, red fluorescence kinetic read; Potency, µM (highest dose often 57.3 µM), for inactives: at the top dose activity, negative = inhibition, hits mostly inhibitors; actives 0.54% (n = 240,000); AID 2549, 2010;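 note: plate controls were vehicle for no effect and no enzyme for full effect; nearly all actives have a fitted effect of over 30% in size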
#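 RECQ1T1 50 nM; forked duplex (20 bp + 30-nt ss tails) 200 nM, ATP 2 mM final; pH 8.0, 2 mM MgCl2, 2.5 ug/ml poly(dI-dC); 15 min compound preincubation; discontinuous kinetic read over 2 h at RT.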
# APE1 inh – qHTS Assay for Inhibitors of the Human Apurinic/apyrimidinic Endonuclease 1 (APE1) | DNA repair nuclease/redox regulator APEX1 (Homo sapiens), P27695 | recombinant APE1, TAMRA/BHQ-2 abasic DNA cleavage fluorescence | Potency, µM (series often up to 65.8 µM), for inactives: top-dose activity change, negative = inhibition, actives largely listed as inhibitors | actives 0.35% (n = 350,000) | AID 2517, 2012;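 note: plate controls were vehicle for no effect and reference inhibitor for full effect; nearly all actives have a fitted effect of over 55% in size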
# Target sequence (P27695 whole entry, looked up): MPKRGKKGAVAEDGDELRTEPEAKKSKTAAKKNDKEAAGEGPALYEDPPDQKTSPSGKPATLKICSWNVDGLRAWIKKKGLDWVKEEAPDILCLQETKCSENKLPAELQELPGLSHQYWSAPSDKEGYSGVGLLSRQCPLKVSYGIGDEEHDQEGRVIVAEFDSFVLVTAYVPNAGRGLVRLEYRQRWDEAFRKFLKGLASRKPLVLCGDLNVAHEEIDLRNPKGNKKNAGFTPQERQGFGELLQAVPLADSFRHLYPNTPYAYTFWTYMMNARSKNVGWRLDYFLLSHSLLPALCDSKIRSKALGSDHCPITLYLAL
#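 Endonuclease cleavage of a quenched abasic-site DNA duplex (50 nM) by APE1 (0.75 nM) was tracked by TAMRA dequenching. Compounds were preincubated with enzyme 15 min at room temperature; data normalized to buffer-only and DMSO wells plus NSC13755 control.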
# RECQ1 conf – Confirmation qHTS Assay for Inhibitors of RecQ-Like Dna Helicase 1 (RECQ1); shares compounds with RECQ1 inh-1; RECQ1 helicase DNA unwinding, fluorescence; Potency, µM (series often up to 229 µM), for inactives: at the top dose activity change, negative = inhibition, usual class: inhibitors; actives 28% (n = 610); AID 2708, 2010; note: nearly all actives have a fitted effect of over 45% in size
# ADP FP counter – Counterscreen for RECQ1 Inhibitors: ADP Fluorescence Polarization Displacement Assay | shares compounds with RECQ1 inh-1 | ADP fluorescence polarization displacement counterscreen | Potency, µM (doses to about 228 µM), without a hit: top-dose activity change, negative = inhibition, actives largely listed as inhibitors | actives 27% (n = 530); note: nearly all actives have a fitted effect of over 45% in size
# RECQ1 inh-2 – Confirmation qHTS Assay for Inhibitors of RecQ-Like Dna Helicase 1 (RECQ1) - Round 2 Cherry Picks. shares compounds with RECQ1 inh-1. recombinant RECQ1 DNA unwinding, red fluorescence. Potency, µM (series often up to 119 µM), without a hit: top-dose activity, negative = inhibition, most hits filed as inhibitors. actives 15% (n = 1,100). AID 504841, 2011; note: nearly all actives have a fitted effect of over 50% in size
# * marks the source's active call; other numbers are inactive results; i = inactive; u = inconclusive; x = no result shown; [ ] = another dose, or the depositor's remark. Calls come from the whole dose curve; as a rule, active = well fitted curve in the direction sought with a large enough effect; inconclusive = small, poorly fitted or top-dose-only effect, or another doubt; inactive = no such curve, though single readings can be large; an effect the other way counts as inactive or inconclusive. Unless noted, % is set by controls: 0 for no effect and ±100 for the full control effect; potency is the fitted concentration of half-maximal effect.
SMILES,BLM helicase inh,L3MBTL1 inh,WRN inhibitor,RECQ1 inh-1,APE1 inh,RECQ1 inh-2,others
COc1ccc(-c2no[n+]([O-])c2C#N)cc1,x,x,x,x,1.2%,x,
Cc1ccccc1NC(=O)CSc1nnc(-c2ccco2)n1N,x,-6.9%,-11.8%,x,-14.6%,x,
Cc1ccc(C2=NN=C(NC(=O)CSc3nnc4c5ccccc5n(C)c4n3)SC2)cc1,-17.1%,-28.4%,-16.2%,11.2µM*,14.9%,x,RECQ1 conf=-2.4%[114 µM]
COc1cc(OC)cc(-c2nnc3n2N=C(c2ccc(OC)cc2OC)CS3)c1,-9.2%,x,x,i,-8.9%,x,
CC(=O)Nc1ccc(/C(C)=N/Nc2nc(Nc3ccccc3)nc(N3CCOCC3)n2)cc1,-1.7%,-5.4%,-2.7%,-2.4%,0.2%,x,
COc1cc(/C=N/N2C(=O)CSC2=S)cc(Br)c1O,-6.3%,31.6µM*,50.1µM*,35.5µM*,u,x,RECQ1 conf=u
CCOC(=O)c1cnc(-n2nc(C)cc2C)nc1Nc1ccc(C)cc1,-1.7%,-4.6%,-4.7%,-6.3%,u,x,
CCN1CCN(c2nc(Nc3ccc(NC(C)=O)cc3)nc(Nc3ccc(NC(C)=O)cc3)n2)CC1,17.8µM*,x,25.1µM*,31.6µM*,-4.2%,22.4µM*,
CC(=O)NC(CCC(=O)O)C(=O)O (stereo unspecified),-5.2%,x,1.3%,-6.5%,10.0%,x,
Cc1cc(=O)oc2cc(NC(=O)[C@H](CCCCN)NC(=O)[C@H](CC3CCCCC3)NC(=O)OCC3c4ccccc4-c4ccccc43)ccc12,u,x,x,u,12.7%,x,
CS(=O)(=O)c1ccc2nc(NC(=O)c3ccc(NS(=O)(=O)c4ccc(F)c(F)c4)cc3)sc2c1,-12.2%,x,-8.5%,31.6µM*,-6.4%,-21.3%,
CC(/C=N/n1c(-c2ccc(Cl)cc2)n[nH]c1=S)=C\c1ccco1,-14.9%,-14.6%,-11.7%[11.6 µM],-2.0%,12.4%,x,
CN(C)c1ccc(O)c2c1CC1CC3C(N(C)C)C(=O)C(C(N)=O)=C(O)[C@@]3(O)C(=O)C1=C2O (stereo partly specified),x,x,-11.3%,x,x,x,
CC[C@H](C)[C@H](NC(=O)[C@H](CC(=O)O)NC(=O)[C@H](CC(C)C)NC(=O)[C@H](Cc1cnc[nH]1)NC(=O)[C@H](C)NC(=O)[C@H](Cc1ccccc1)NC(=O)[C@H](Cc1ccc(O)cc1)NC(=O)[C@@H](NC(=O)[C@H](C)NC(=O)[C@H](CCC(=O)O)NC(=O)[C@H](CCC(=O)O)NC(=O)[C@H](CC(=O)O)NC(=O)CCC(=O)O)C(C)C)C(=O)N[C@H](C(=O)N[C@@H](Cc1c[nH]c2ccccc12)C(=O)O)[C@@H](C)CC,-1.4%,x,x,-19.8%,0.3%,x,
Cc1cc(N/N=C/c2ccccc2Br)nc2ccccc12,-2.2%,13.5%,-8.2%,-4.2%,2.2%,x,
CCCCN(c1ccccc1)S(=O)(=O)c1ccc2c(c1)CCN2C(=O)CCC(=O)O,-4.0%,7.8%,-8.6%,-10.4%,-9.4%,x,RECQ1 conf=0.1%;ADP FP counter=u
CN[C@@H]1[C@@H](O)[C@@H](O[C@@H]2[C@@H](O)[C@H](OC3OC(CN)=CCC3N)[C@@H](N)C[C@H]2N)OC[C@]1(C)O (stereo partly specified),x,x,x,x,0.7%[21 µM],x,
NC(N)=NCC1COC2(CCCCC2)O1 (stereo unspecified),x,x,x,x,4.5%[21 µM],x,
COc1ccc(C(=O)NCCCN2CCOCC2)cc1S(=O)(=O)N1CCCc2ccccc21,-5.7%,x,9.8%,39.8µM*,18.3%,0.3%,
N=C1/C(=C/c2ccc(-c3cccc(C(=O)O)c3)o2)C(=O)N=C2SC=C(c3ccccc3)N12,u,x,35.5µM*,u,u,u,
O=C(O)CCn1c2c(c3ccccc31)C[C@H](NS(=O)(=O)c1ccc(F)cc1)CC2,1.2%,x,x,x,x,x,
COc1ccc2c(c1)-c1c(sn(-c3ccc(OC)c(OC)c3)c1=S)C(C)(C)N2,-13.5%,u,-1.2%[57.1 µM],-7.5%,-9.1%,x,
Cc1c(Cl)cccc1NS(=O)(=O)c1ccc2c(c1)C1C=CCC1C(c1ccc(C(=O)O)cc1)N2 (stereo unspecified),u,7.94µM*,31.6µM*,28.2µM*,-9.7%,u,
COc1ccc(-c2nc3cnc(N4CCNCC4)nc3n(Cc3cccc(OC)c3)c2=O)cc1,u,x,x,u,u,u,
Cc1cccc(-c2noc(CSc3nc(-c4ccc(F)cc4)cc(=O)[nH]3)n2)c1,-4.9%,x,x,x,x,x,
SMILES,BLM helicase inh,L3MBTL1 inh,WRN inhibitor,RECQ1 inh-1,APE1 inh,RECQ1 inh-2,others
COCCn1c(=NC(=O)c2ccc(S(=O)(=O)N3CCc4ccccc4C3)cc2)sc2cc(S(N)(=O)=O)ccc21,-6.6%,-8.7%,-12.2%,-10.5%,10.5%,x,
O=C1C(Cl)=C(N2CCC(C(=O)O)CC2)C(=O)c2ccccc21,-30.0%,-25.6%,-20.0%,22.4µM*,u,35.5µM*,
O=C(C1CCCN(S(=O)(=O)c2ccc(Br)s2)C1)N1CCN(c2ccc(F)cc2)CC1 (stereo unspecified),-6.8%,x,x,x,x,x,
O=C(c1ccc(Cl)cc1)N1CCN(c2cccc3[nH]ccc23)CC1,3.1%,-26.6%,4.1%,u,u,-4.4%,
CSc1nsc(/C=C/Nc2ccc(F)cc2F)c1C#N,-20.6%,u,-35.2%[57.1 µM],i,-11.2%,x,
COc1cc(C2c3c([nH]c(=O)[nH]c3=O)Nc3ccc4ccccc4c32)ccc1O (stereo unspecified),-14.6%,u,u,-25.6%,7.1%,x,
Cc1cc2c(NC(=O)Nc3ccc(C(C)(C)C)cc3)cccc2nn1,-21.0%,-19.7%,-14.3%,i,-15.3%,x,
O=C(/C=C/c1ccccc1F)c1ccoc1,-6.5%,1.6%,-5.5%,0.141µM*,16.1%,-19.9%,RECQ1 conf=-12.4%[114 µM];ADP FP counter=6.1%[91.9 µM]
C=CCOC(=O)C1C(=O)CC(C)(O)C(C(=O)OCC=C)C1c1ccc(N(C)C)cc1 (stereo unspecified),-2.8%,x,2.6%,u,0.3%,-9.0%,
O=C(O)CCC(=O)N1CCc2cc(S(=O)(=O)N3CC=C(c4ccccc4)CC3)ccc21,-6.5%,x,-0.7%,-16.9%,-5.6%,x,RECQ1 conf=-2.6%;ADP FP counter=u
O=C1CCCC2=C1Sc1ccc(Cl)cc1N2,-3.8%,-6.6%,-10.5%,-6.4%,8.5%,x,

# Screening results: PubChem BioAssay, National Center for Advancing Translational Sciences (NCATS)
